We go through five compounds from PubChem BioAssay.

Activity calls are given as the source filed them.

Experiment [1] relates to Plasmodium falciparum Sir2 (PF13_0152, Sir2A). Nature of the experiment: pfSir2 binders on small-molecule microarrays, primary screen, biochemical, small-molecule microarray, 635 nm fluorescence (AID 1098).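 Note: score merges spot fluorescence intensity with its signal-to-noise ratio.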 The conditions noted are these: small-molecule microarray binding, fluorescence 635 nm; higher = more signal.
Experiment [2] can be described thus: small-molecule microarray binders of probe aDKK1, primary screen, biochemical, biotinylated probe, 635/667 nm fluorescence (AID 1099).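 Note: score merges 667nm spot fluorescence with signal to noise across triplicate slides.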 The note with it: higher = more signal.
Experiment [3] can be described thus: small-molecule microarray binders of probe aCHRDL2, primary screen, biochemical, biotinylated probe, 635/667 nm fluorescence (AID 1100). The note with it: higher = more signal.
Experiment [4] is described as follows: splicing luciferase reporter signal modulators, primary screen, spliceosome inhibition project, cell-based, HEK293, splice +/- reporter (AID 1101).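 Note: HEK293 cells carrying a splicing-competent luciferase reporter gene; test concentration not given here.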 The note with it: luminescence, 24 h, higher = more signal, called active from +8 up or from −8 down. In general terms: A reporter such as luciferase makes a cellular process visible.
Experiment [5] concerns the target Fibroblast growth factor 10 (Homo sapiens) (UniProt O15520). Nature of the experiment: FGF10 binders on small-molecule microarrays, primary screen, biochemical, small-molecule microarray, 635 nm fluorescence (AID 1102). The conditions noted are these: FGF10 binding, fluorescence 635 nm, higher = more signal.
The test system of experiment [6] is glycogen synthase kinase-3 (GSK3A per assay name; protocol says GSK3B). As to the kind of experiment: GSK3 binders on small-molecule microarrays, primary screen, biochemical, small-molecule microarray, 635 nm fluorescence, GSK3A (AID 1103). Note: the record names both GSK3A and GSK3B. The conditions noted are these: small-molecule microarray binding, fluorescence 635 nm; higher = more signal.
Experiment [7] deals with Epidermal growth factor receptor (Homo sapiens) (UniProt P00533). As to the kind of experiment: EGFR binders on small-molecule microarrays, primary screen, biochemical, small-molecule microarray, 635 nm fluorescence (AID 1104).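 Note: score merges 667 nm emission intensity with spot signal to noise over triplicate slides.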 The note with it: EGFR binding, higher = more signal.
Epidermal growth factor receptor (Homo sapiens), sequence (P00533 whole entry, looked up): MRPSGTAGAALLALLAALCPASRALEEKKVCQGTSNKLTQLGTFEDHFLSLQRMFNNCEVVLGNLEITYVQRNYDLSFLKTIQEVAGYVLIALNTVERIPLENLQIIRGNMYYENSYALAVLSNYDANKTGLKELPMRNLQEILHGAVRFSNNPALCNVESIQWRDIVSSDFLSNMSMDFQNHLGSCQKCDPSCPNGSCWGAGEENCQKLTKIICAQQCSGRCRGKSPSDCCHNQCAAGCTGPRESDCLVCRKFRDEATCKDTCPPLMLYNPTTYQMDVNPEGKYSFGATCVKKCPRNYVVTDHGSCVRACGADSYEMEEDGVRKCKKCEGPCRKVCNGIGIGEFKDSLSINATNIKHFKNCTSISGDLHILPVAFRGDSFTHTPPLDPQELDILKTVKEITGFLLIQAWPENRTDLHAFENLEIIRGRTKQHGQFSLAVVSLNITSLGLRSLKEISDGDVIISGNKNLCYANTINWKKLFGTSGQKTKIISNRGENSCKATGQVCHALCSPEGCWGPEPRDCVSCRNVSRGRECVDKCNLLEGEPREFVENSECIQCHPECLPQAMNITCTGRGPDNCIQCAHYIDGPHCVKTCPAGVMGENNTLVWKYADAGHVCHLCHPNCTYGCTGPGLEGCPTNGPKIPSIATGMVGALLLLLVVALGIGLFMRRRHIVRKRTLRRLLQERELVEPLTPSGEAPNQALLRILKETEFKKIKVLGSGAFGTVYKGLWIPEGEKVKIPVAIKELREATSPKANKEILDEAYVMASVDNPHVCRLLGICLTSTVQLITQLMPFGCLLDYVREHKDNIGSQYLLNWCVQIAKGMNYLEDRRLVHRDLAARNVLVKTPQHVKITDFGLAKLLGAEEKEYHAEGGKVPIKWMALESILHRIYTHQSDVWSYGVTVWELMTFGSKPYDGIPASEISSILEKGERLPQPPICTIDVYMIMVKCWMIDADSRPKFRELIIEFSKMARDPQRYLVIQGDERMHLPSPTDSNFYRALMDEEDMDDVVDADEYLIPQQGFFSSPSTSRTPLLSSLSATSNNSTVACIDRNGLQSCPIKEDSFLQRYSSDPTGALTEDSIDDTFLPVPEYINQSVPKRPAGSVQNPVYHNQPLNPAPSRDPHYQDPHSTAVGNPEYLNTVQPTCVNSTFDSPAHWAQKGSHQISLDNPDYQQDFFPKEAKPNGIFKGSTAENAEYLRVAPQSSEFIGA
The target in experiment [8] is Follistatin-related protein 3 (Homo sapiens) (UniProt O95633). As to the kind of experiment: FSTL3 binders on small-molecule microarrays, primary screen, biochemical, small-molecule microarray, 635 nm fluorescence (AID 1105).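 Note: score merges emission near 667 nm and signal to noise per printed spot across three slides.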 The conditions noted are these: FSTL3 binding, higher = more signal.
Follistatin-related protein 3 (Homo sapiens), sequence (O95633 whole entry, looked up): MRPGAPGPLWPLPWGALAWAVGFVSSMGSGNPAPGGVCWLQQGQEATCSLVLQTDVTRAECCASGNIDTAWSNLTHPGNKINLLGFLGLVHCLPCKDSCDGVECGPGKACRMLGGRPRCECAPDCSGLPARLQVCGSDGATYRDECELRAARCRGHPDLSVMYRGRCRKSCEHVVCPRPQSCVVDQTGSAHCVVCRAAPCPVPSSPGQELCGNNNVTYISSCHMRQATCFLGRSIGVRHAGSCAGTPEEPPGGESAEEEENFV
Experiment [9] deals with Dickkopf-related protein 1 (Homo sapiens) (UniProt O94907). As to the kind of experiment: DKK1 binders on small-molecule microarrays, primary screen, biochemical, small-molecule microarray, 635 nm fluorescence scan (AID 1106).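 Note: score merges emission near 667 nm with signal to noise over three replicate slides.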 The conditions noted are these: DKK1 binding, higher = more signal.
Dickkopf-related protein 1 (Homo sapiens), sequence (O94907 whole entry, looked up): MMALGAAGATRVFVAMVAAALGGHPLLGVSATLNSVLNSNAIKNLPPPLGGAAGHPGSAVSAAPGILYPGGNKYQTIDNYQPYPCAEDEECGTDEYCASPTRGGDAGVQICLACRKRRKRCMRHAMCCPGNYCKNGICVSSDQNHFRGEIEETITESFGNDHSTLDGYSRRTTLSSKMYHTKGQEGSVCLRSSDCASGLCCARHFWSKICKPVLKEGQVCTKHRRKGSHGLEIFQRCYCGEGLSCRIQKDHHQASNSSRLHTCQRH
Experiment [10] deals with Inhibin beta A chain (activin A). Nature of the experiment: INHBA (activin A) binders on microarrays, primary screen, biochemical, small-molecule microarray, 635 nm fluorescence scan (AID 1107).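 Note: mouse activin A protein probed at 4.33 µg/mL on printed slides; score merges bound-protein fluorescence near 667 nm with spot signal-to-noise.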 The note with it: small-molecule microarray binding, higher = more signal.
Experiment [11] relates to Human papillomavirus type 1a protein E7 (residues 44-93). Nature of the experiment: HPV1a E7 fragment binders on microarrays, primary screen, biochemical, small-molecule microarray, residues 44-93, 635 nm fluorescence (AID 1108).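 Note: E7 fragment applied at 1 µg/mL in TBST for 1 h at 4 C; score combines spot fluorescence with its signal to noise ratio.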 The conditions noted are these: small-molecule microarray binding, fluorescence 635 nm; higher = more signal.
Experiment [12] in a line: modulators of HCV replicon luciferase signal, primary screen, HCV replication inhibitor project, Huh7 cells, luciferase reporter (AID 1109).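 Note: huh7 hepatoma cells harbouring a luciferase neomycin HCV replicon reporter; luciferase luminescence as measure of HCV replicon replication; test concentration not given here.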 The note with it: 48 h, higher = more signal.
The target of experiment [13] is Left-right determination factor 2 (Homo sapiens) (UniProt O00292). As to the kind of experiment: LEFTY2 binders on small-molecule microarrays, primary screen, biochemical, small-molecule microarray, 635 nm fluorescence scan (AID 1110). The note with it: LEFTY2 binding, higher = more signal.
Left-right determination factor 2 (Homo sapiens), sequence (O00292 whole entry, looked up): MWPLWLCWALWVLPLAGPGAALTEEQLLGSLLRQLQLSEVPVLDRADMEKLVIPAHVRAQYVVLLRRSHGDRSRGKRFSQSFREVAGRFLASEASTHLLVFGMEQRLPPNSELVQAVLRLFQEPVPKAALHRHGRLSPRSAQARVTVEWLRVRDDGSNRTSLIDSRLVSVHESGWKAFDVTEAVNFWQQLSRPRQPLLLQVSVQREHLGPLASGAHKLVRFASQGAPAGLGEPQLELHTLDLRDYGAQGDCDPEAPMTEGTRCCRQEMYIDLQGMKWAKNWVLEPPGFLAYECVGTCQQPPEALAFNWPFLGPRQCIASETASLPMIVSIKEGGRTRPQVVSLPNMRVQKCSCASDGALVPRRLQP
Experiment [14] addresses Calmodulin-1 (Homo sapiens) (UniProt P0DP23). As to the kind of experiment: CALM1 binders on microarrays, EGTA buffer, profiling panel, biochemical, small-molecule microarray, Cy5-labelled CALM1 (AID 1111).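 Note: labelled calmodulin applied in Tris saline Tween buffer holding calcium plus EGTA and DTT.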 The conditions noted are these: Cy5-CALM1 binding fluorescence, higher = more signal.
Experiment [15] shares this target. As to the kind of experiment: calcium-bound CALM1 binders on microarrays, profiling panel, artefact control for SMM control-protein annotation, biochemical, small-molecule microarray, Cy5-labelled CALM1, plus calcium (AID 1112).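 Note: score merges spot fluorescence with signal to noise from triplicate slides.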 The conditions noted are these: Cy5-CALM1 binding fluorescence, higher = more signal.
The nature of experiment [16]: small-molecule microarray binders of probe aWnt5a, primary screen, biochemical, biotinylated probe, 635/667 nm fluorescence (AID 1113).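 Note: score merges 667 nm fluorescence intensity with signal-to-noise per printed feature.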 The conditions noted are these: higher = more signal.
The nature of experiment [17]: small-molecule microarray binders of probe aShh, primary screen, biochemical, biotinylated probe, 635/667 nm fluorescence (AID 1114).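 Note: probe is biotin-labelled aShh protein from a stem cell growth factor screen; measures binding of labelled protein to compounds printed on the slide; score merges feature fluorescence at 667 nm with signal-to-noise.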 The note with it: higher = more signal.
Experiment [18] can be described thus: small-molecule microarray binders of probe aNog, primary screen, biochemical, biotinylated probe, 635/667 nm fluorescence (AID 1115).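 Note: probe is biotinylated aNog protein used at 0.15 µg/mL for 1 h at 4 C; z-score combines 667 nm fluorescence of each spot with its signal to noise.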 The note with it: higher = more signal.
In experiment [19] the target is Torsin-1A-interacting protein 1 (Homo sapiens) (UniProt Q5JTV8). Nature of the experiment: LAP1 binders from COS7 cell lysate, primary screen, small-molecule microarray, 635/667 nm fluorescence (AID 1116). The note with it: COS7-hLAP1 lysate binding, 635 nm fluorescence, higher = more signal.
Torsin-1A-interacting protein 1 (Homo sapiens), sequence (Q5JTV8 whole entry, looked up): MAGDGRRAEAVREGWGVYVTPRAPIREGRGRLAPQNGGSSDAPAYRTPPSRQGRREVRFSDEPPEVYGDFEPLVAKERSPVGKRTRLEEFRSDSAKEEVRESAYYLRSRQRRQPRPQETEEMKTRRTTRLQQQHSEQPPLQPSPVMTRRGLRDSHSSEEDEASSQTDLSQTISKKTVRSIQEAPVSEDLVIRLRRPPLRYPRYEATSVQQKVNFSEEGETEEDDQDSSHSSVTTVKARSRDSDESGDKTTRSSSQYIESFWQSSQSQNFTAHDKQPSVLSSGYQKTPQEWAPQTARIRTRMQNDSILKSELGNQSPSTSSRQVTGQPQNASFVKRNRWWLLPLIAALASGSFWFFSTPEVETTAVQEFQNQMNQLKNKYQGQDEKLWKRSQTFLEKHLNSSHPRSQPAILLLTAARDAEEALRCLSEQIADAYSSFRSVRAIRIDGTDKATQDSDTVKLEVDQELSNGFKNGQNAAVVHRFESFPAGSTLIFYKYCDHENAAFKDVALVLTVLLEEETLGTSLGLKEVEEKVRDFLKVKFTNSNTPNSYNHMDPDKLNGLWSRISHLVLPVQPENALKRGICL
The target in experiment [20] is Alpha-bungarotoxin (Bungarus multicinctus) (UniProt P60615). Nature of the experiment: alpha-bungarotoxin binders on microarray, profiling panel, artefact control for SMM control protein annotation, biochemical, small-molecule microarray, Alexa647 label, 635/667 nm fluorescence (AID 1117). The conditions noted are these: alpha-BTX-A647 binding fluorescence, higher = more signal.
Alpha-bungarotoxin (Bungarus multicinctus), sequence (P60615 whole entry, looked up): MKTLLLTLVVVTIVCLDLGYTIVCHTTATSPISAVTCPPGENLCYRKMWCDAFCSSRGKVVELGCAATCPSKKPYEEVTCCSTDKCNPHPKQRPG

Fibroblast growth factor 10 (Homo sapiens), sequence (O15520 whole entry, looked up): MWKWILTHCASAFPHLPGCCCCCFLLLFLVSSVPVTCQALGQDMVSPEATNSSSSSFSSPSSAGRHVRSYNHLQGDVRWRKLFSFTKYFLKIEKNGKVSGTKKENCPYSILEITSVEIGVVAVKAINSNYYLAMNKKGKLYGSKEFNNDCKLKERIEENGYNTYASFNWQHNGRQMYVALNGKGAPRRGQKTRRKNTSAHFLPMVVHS

Turning to `COc1ccc([Si](C)(C)[C@@H]2[C@@H](CC(=O)N3Cc4ccccc4C[C@H]3CO)O[C@]3(C(=O)N(Cc4cccc(N5CCOC5=O)c4)c4ccccc43)[C@H]2C)cc1`, the composite z-score is 1.21 in experiment [1]; -0.503 in experiment [2]; -0.562 in experiment [3]; 0.628 in experiment [5]; 0.717 in experiment [6]; 1.01 in experiment [7]. Also, the composite z-score in [8] was 1.37; in experiment [9], 1.21; in experiment [10], 0.792; in experiment [11], 1.02; in experiment [13], 0.736; in [14], -0.695. The composite z-score in experiment [15] is -0.611; in experiment [16] it was -0.0684; in [17], -0.0243; in experiment [18], -0.397; in experiment [19] it was 0.0192; in experiment [20], 0.258. Besides, the figures for the z-score in [4] and in experiment [12] were -0.589 (inactive) and -3.46, respectively.

With `CN(C)CCCCNC(=O)[C@H]1C[C@H]2C(=O)NCC(=O)N2[C@H]1c1ccc(O)cc1`, the composite z-score in [1] was 0.978; in experiment [2], -0.114; in experiment [3], 0.0669; in experiment [5] it was -0.14; in [6], -0.286; in experiment [7], -0.603. Besides, the composite z-score is -0.107 in [8]; 0.0896 in experiment [9]; -0.0569 in [10]; -0.392 in experiment [11]; -0.735 in [13]; -0.608 in experiment [14]. Besides, the composite z-score is 0.577 in experiment [15]; -0.145 in experiment [16]; -0.501 in [17]; -0.248 in [18]; -0.38 in [19]; 0.52 in experiment [20]. In addition, the z-score in [4] is -0.127 (inactive); in experiment [12] it was 0.143.

`COCCOC(=O)N1C(=O)[C@@]2(c3cc(C#CCNC(N)=O)ccc31)[C@H](C(=O)Nc1nc3ccccc3s1)[C@H]1C(=O)O[C@H](c3ccccc3)[C@H](c3ccccc3)N1[C@@H]2c1ccccc1OCCO`: the composite z-score in experiment [1] worked out at 0.678; in experiment [2], 0.376; in experiment [3], 0.812; in [5], 1.38; in [6] it was 0.392; in [7], 0.597. Moreover, the composite z-score in [8] worked out at 1.05; in [9] it was 0.397; in experiment [10], 1.22; in experiment [11] it was 0.629; in experiment [13], 0.685; in [14] it was 0.567. Besides, the composite z-score in [15] is 0.132; in [16], -0.0405; in [17] it was 0.142; in [18] it was 0.355; in experiment [19] it was 1.05; in experiment [20], 0.771. The z-score was -0.549 (inactive) in experiment [4] and -1.22 in [12].

Regarding `COc1ccc([Si](C)(C)[C@@H]2[C@@H](CC(=O)N(CCO)Cc3ccccc3)O[C@]3(C(=O)N(Cc4ccc(N5C(=O)c6cccc7cccc5c67)cc4)c4ccccc43)[C@H]2C)cc1`, the composite z-score is 1.17 in experiment [1]; -0.0669 in [2]; 0.0161 in experiment [3]; 0.404 in experiment [5]; 0.01 in experiment [6]; 0.317 in experiment [7]. Also, the composite z-score worked out at 0.12 in [8]; 0.283 in experiment [9]; 0.516 in experiment [10]; 0.749 in experiment [11]; 0.495 in experiment [13]; 0.553 in experiment [14]. The composite z-score was 0.822 in experiment [15]; -0.124 in [16]; 0.0725 in experiment [17]; 0.189 in [18]; 0.762 in experiment [19]; 2.24 in experiment [20]. Further, the z-score in [4] was -1.33 (inactive); in experiment [12] it was -4.47.

For the compound `O=C(NCC(O)CO)[C@@]1(CCS(=O)(=O)c2ccccc2)N=C(c2ccc(OCCCO)cc2)O[C@H]1c1ccccc1` (stereo not given in full), the composite z-score was 1.11 in experiment [1]; 1.27 in [2]; 0.985 in [3]; 0.303 in experiment [5]; 0.235 in experiment [6]; -0.928 in experiment [7]. The composite z-score was -0.555 in experiment [8]; -1.1 in [9]; 0.801 in experiment [10]; 1.47 in [11]; -1.15 in experiment [13]; 1.51 in experiment [14]. Moreover, the composite z-score in [15] came to 1.14; in [16], 0.0676; in experiment [17], 0.181; in [18], 0.0574; in [19] it was 2.55; in experiment [20] it was 3.32. Further, the z-score in experiment [4] is -0.809 (inactive); in [12], 0.0294.
